Here are results for 17 compounds from ChEMBL document CHEMBL1961873, “Compounds: GSK PKIS; Assays: Nanosyn kinase panel” (2012).

SMILES strings stand for the structures.

The target in assay [1] is 5'-AMP-activated protein kinase catalytic subunit alpha-2 (Homo sapiens) (UniProt P54646). The note with it: at 1 µM.
In assay [2] the target is T1, NUAK family SNF1-like kinase 1 (Homo sapiens) (UniProt O60285).
T1 sequence (whole entry): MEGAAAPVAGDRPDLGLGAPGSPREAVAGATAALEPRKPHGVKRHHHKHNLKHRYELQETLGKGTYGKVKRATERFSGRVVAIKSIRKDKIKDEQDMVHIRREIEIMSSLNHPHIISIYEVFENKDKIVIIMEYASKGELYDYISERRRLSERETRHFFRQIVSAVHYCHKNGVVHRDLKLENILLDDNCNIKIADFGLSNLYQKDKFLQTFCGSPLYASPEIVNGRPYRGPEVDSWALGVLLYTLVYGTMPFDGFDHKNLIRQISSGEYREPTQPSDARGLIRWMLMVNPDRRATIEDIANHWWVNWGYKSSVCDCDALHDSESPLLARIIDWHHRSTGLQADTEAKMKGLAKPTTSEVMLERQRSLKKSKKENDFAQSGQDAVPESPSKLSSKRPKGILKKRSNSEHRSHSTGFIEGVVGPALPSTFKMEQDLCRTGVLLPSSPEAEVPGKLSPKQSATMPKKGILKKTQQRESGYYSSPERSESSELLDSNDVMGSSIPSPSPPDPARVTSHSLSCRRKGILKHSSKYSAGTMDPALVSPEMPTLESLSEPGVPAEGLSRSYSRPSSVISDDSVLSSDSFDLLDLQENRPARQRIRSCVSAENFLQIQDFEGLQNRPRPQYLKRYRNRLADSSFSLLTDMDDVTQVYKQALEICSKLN
The note with it: at 0.1 µM.

The target of assay [3] is T1, NUAK family SNF1-like kinase 1 (Homo sapiens). The note with it: at 1 µM.
The target in assay [4] is T2, Serine/threonine-protein kinase BRSK1 (Homo sapiens) (UniProt Q8TDC3).
T2 sequence (whole entry): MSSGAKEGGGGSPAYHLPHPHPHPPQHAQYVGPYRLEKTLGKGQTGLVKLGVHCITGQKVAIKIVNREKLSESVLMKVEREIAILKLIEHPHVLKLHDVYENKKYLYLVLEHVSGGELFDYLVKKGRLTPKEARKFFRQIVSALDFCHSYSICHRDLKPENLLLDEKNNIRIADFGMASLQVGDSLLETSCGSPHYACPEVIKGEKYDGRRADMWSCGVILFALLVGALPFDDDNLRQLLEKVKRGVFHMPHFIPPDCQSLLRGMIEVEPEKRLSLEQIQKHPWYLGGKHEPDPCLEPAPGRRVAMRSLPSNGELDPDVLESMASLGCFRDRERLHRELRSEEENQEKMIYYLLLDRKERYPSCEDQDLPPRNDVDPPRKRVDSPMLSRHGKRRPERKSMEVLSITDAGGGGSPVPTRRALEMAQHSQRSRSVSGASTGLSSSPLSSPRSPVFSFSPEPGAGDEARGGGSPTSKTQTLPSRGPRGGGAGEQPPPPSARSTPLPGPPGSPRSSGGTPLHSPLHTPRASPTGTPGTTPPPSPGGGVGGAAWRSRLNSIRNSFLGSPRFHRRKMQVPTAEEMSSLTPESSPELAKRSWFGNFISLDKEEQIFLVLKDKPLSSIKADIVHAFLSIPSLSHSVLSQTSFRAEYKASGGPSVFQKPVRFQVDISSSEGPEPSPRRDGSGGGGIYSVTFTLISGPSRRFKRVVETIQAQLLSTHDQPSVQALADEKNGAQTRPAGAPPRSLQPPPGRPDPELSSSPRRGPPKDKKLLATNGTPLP
The conditions noted are these: at 0.1 µM.

In assay [5] the target is T2, Serine/threonine-protein kinase BRSK1 (Homo sapiens). The note with it: at 1 µM.
The target in assay [6] is T3, Serine/threonine-protein kinase BRSK2 (Homo sapiens) (UniProt Q8IWQ3).
T3 sequence (whole entry): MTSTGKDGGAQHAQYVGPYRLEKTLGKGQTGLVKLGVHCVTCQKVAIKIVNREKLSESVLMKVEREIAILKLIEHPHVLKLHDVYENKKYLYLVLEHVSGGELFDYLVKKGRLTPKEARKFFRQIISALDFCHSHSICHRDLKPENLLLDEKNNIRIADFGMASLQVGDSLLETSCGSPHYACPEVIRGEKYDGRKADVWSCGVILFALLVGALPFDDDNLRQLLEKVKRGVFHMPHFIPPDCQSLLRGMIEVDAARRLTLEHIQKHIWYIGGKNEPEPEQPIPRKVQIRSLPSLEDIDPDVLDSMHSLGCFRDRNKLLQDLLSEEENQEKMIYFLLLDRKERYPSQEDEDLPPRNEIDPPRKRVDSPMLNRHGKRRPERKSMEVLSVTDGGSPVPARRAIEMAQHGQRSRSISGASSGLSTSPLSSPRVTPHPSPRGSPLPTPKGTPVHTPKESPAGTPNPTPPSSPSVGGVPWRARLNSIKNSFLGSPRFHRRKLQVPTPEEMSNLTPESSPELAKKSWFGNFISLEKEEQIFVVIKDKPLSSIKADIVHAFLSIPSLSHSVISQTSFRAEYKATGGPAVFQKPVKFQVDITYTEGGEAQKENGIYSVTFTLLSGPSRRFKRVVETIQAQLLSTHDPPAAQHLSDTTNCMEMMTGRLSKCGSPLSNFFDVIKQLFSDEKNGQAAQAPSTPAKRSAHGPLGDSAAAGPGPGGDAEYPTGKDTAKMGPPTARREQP
The note with it: at 0.1 µM.

For assay [7], the target named is T3, Serine/threonine-protein kinase BRSK2 (Homo sapiens). The note with it: at 1 µM.
Assay [8] deals with Calcium/calmodulin-dependent protein kinase type 1D (Homo sapiens) (UniProt Q8IU85). The note with it: at 0.1 µM.
For assay [9] the target is unchanged. The note with it: at 1 µM.
Assay [10] addresses Calcium/calmodulin-dependent protein kinase type II subunit alpha (Homo sapiens) (UniProt Q9UQM7). The note with it: at 0.1 µM.

Calcium/calmodulin-dependent protein kinase type 1D (Homo sapiens), sequence (Q8IU85 whole entry, looked up): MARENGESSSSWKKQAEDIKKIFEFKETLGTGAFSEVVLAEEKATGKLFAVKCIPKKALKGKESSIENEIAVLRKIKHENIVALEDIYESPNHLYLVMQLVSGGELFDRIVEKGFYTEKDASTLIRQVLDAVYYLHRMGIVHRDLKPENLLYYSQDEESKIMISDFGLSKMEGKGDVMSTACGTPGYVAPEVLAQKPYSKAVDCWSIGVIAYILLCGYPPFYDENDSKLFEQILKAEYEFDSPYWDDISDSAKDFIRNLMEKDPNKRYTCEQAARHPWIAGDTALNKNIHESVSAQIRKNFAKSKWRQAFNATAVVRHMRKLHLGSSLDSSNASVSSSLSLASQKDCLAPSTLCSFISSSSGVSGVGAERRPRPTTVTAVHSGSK
5'-AMP-activated protein kinase catalytic subunit alpha-2 (Homo sapiens), sequence (P54646 whole entry, looked up): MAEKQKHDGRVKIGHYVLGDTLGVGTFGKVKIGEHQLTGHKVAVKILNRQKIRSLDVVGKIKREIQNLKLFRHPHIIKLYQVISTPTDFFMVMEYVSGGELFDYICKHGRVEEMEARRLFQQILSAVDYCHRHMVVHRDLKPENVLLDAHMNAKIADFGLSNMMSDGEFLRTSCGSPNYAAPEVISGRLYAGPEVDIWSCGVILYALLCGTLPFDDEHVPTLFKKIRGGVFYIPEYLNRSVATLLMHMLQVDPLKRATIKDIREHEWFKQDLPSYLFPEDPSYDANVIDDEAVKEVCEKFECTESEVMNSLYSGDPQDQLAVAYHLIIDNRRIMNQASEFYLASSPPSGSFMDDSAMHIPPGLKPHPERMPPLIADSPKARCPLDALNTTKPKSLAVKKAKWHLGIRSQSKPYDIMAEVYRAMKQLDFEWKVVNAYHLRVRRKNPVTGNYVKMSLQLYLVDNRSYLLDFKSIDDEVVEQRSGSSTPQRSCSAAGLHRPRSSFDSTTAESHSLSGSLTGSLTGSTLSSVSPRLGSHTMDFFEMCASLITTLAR
Calcium/calmodulin-dependent protein kinase type II subunit alpha (Homo sapiens), sequence (Q9UQM7 whole entry): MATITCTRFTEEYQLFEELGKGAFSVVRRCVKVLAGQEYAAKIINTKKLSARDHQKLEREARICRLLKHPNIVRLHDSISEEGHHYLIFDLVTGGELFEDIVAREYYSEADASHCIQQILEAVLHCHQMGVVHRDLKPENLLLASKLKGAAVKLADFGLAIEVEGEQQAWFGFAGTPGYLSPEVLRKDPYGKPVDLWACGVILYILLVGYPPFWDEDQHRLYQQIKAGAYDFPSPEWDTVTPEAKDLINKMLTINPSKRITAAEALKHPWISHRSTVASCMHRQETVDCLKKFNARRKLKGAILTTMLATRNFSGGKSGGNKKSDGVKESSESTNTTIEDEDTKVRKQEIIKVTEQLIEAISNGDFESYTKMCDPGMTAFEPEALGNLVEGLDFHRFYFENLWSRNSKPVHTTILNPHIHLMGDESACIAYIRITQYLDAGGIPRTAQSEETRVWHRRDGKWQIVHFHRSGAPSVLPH

Regarding `CC1=C(C(=O)Nc2ccc3[nH]ncc3c2)C(c2ccc(Cl)c(Cl)c2)CC(=O)N1` (configuration not stated), the inhibition in assay [1] is 7.05%; in assay [2], -0.25%; in assay [3], 14.9%; in assay [4] it was 1.14%; in assay [5], 10.1%; in assay [6], 1.61%. For the same compound, the inhibition in assay [7] is 15.5%; in [8], -0.31%; in [9], 1.37%; in assay [10] it was 1.87%.
Take `N#Cc1c(NC(=O)c2cccc3ccccc23)sc2c1CCCC2`: the inhibition worked out at 5.58% in [1]; 1.58% in assay [2]; 2.23% in assay [4]; 3.56% in assay [5]; 1.18% in assay [6]; 6.1% in [7]. Also, the inhibition amounted to 1.08% in assay [8], 2.77% in assay [9] and 1.29% in assay [10].
Regarding `Cc1cccc(-c2n[nH]cc2-c2ccc3ncccc3n2)n1`, the inhibition is 1.54% in assay [1]; 0.78% in assay [2]; 4.74% in assay [3]; 0.22% in assay [4]; 1.97% in [5]; 2.17% in [6]. Also, the inhibition is 2.14% in assay [7], 0.56% in assay [8], 1.08% in assay [9] and -1.03% in [10].
`CS(=O)(=O)CCNCc1ccc(-c2ccc3ncnc(Nc4ccc(OCc5ccccc5)c(Cl)c4)c3c2)o1`: the inhibition is 0.49% in [1]; 0.49% in assay [2]; 1.58% in assay [3]; 0.43% in assay [4]; -0.39% in [5]; 0.27% in [6]. In addition, the inhibition in assay [7] is 2.32%; in assay [8], -0.75%; in assay [9], 1.29%; in assay [10], -1.33%.
`O=C1NC(=O)C(c2cccc(Cl)c2)=C1Nc1ccc(O)c(Cl)c1`: the inhibition in assay [1] amounted to 11%; in assay [2], 8.01%; in [3], 48.3%; in assay [4], 2.57%; in assay [5], 12.9%; in assay [6], 2.05%. Also, the inhibition in assay [7] is 19%; in [8], 1.1%; in assay [9], 5.88%; in assay [10] it was 3.72%.
For the compound `Nc1nc(-c2ccc3c(c2)C(=Cc2cc(Br)c(O)c(Br)c2)C(=O)N3)cs1`, the inhibition in [1] worked out at 1.63%; in assay [2], 3.02%; in [3], 5.77%; in assay [4], 1.06%; in [5] it was 6.62%; in assay [6] it was 0.58%. Further, the inhibition in assay [7] is 8.7%; in [8], 0.31%; in assay [9], 9%; in assay [10], -5.57%.
Regarding `COc1cc(C=NNc2ncnc3c2cnn3-c2ccccc2)ccc1O`, the inhibition in assay [1] was determined as 6.79%; in [2], 16.1%; in assay [3], 57.3%; in assay [4], 8.76%; in assay [5], 40.1%; in assay [6], 10.3%. The inhibition is 43.5% in [7], 0.83% in [8], 2.96% in assay [9] and 3.14% in assay [10].
Consider `[O-][S+]1CCN(Cc2ccc(-c3ccc4ncnc(Nc5ccc(OCc6ccccc6)c(F)c5)c4c3)o2)CC1`, for which the inhibition in assay [2] stood at 1.72%; in assay [3], 2.16%; in assay [4], 3.74%; in [5] it was 5.47%; in assay [6] it was 4.69%; in [7], 5.63%. For the same compound, the inhibition in assay [8] was -0.91%; in assay [9], 1.4%; in [10], 1.36%.
`CCn1c(-c2nonc2N)nc2ccncc21`: the inhibition in assay [1] amounted to 4.28%; in assay [2], 1.84%; in [3], 4.31%; in assay [4] it was 1.52%; in assay [5], 2.23%; in assay [6] it was 1.34%. Besides, the inhibition in [7] was found to be 0.91%; in assay [8], 1.15%; in assay [9], 1.59%; in [10], 3.93%.
Consider `COc1cc2ncn(-c3cc(OCc4ccccc4Cl)c(C(N)=O)s3)c2cc1OC`, for which the inhibition amounted to 3.59% in [1]; 14.3% in assay [2]; 58.6% in assay [3]; 7.81% in [4]; 40.6% in [5]; 12.4% in assay [6]. For the same compound, the inhibition in assay [7] is 48.6%; in assay [8] it was 0.78%; in assay [9] it was 3.64%; in [10], -2.74%.
`COc1cccc(-n2ncc3c(N/N=C/c4cccc(F)c4)ncnc32)c1`: the inhibition in assay [1] was 6.48%; in assay [2] it was 3.92%; in assay [4], 2.83%; in assay [5], 13.7%; in assay [6] it was 2.69%; in assay [7], 20.5%. Moreover, the values for the inhibition in assay [8], in [9] and in [10] were 0.51%, 1.96% and 1.19%, respectively.
On to `CCN1CCC(CC(=O)Nc2n[nH]c3nc(-c4cccs4)c(Br)cc23)CC1`, for which the inhibition is 5.99% in assay [1]; -2.53% in assay [2]; 9.14% in assay [3]; 3.39% in assay [4]; 21.7% in assay [5]; 2.29% in assay [6]. Besides, the inhibition in [7] is 18.5%; in assay [8], -0.45%; in assay [9], 1.72%; in assay [10], -4.08%.
For `CS(=O)(=O)CCNCc1ccc(-c2ccc3ncnc(Nc4ccc(OCc5cccc(F)c5)c(C(F)(F)F)c4)c3c2)o1`, the inhibition is 3.63% in [1]; 2.03% in [2]; 0.5% in [3]; -0.9% in [4]; -1.79% in assay [5]; 1.37% in assay [6]. Also, the inhibition is 3.52% in [7], -0.13% in [8], 0.72% in assay [9] and 3.67% in assay [10].
As for `COc1cc2ncn(-c3cc(OCc4ccccc4C(F)(F)F)c(C(N)=O)s3)c2cc1OC`, the inhibition turned out to be 6.24% in assay [1]; 21.7% in [2]; 65.5% in [3]; 6.7% in assay [4]; 41.1% in assay [5]; 14.8% in [6]. For the same compound, the inhibition was 52.4% in assay [7], -0.86% in [8], -1.9% in assay [9] and 2.39% in assay [10].
For `Fc1cccc(COc2ccc(Nc3ncnc4cc(-c5ccc[nH]5)sc34)cc2Cl)c1`, the inhibition in assay [1] amounted to 3.27%; in [2], 2.43%; in assay [3], 6.42%; in [4], 0.67%; in assay [5], 1.16%; in assay [6] it was 0.79%. For the same compound, the inhibition in assay [7] stood at 4.01%; in assay [8] it was 1.56%; in assay [9] it was 1.16%; in assay [10], 0.3%.
For the compound `COc1ccc(-c2nn3ncccc3c2-c2ccnc(Nc3ccc(Cl)c(C(F)(F)F)c3)n2)cc1`, the inhibition in assay [1] is -8.45%; in [2] it was -1.07%; in [3], -2.34%; in [4], 1.4%; in assay [5] it was 1.98%; in assay [6] it was 2.7%. Moreover, the inhibition in [7] was 4.49%; in assay [8], -0.51%; in [9], -1.4%; in assay [10] it was 1.97%.
Consider `O=C1NC(=O)C(c2ccc(Cl)cc2)=C1Nc1ccc(Cl)c(C(=O)O)c1`, for which the inhibition in assay [1] was -0.57%; in [2], 1.82%; in assay [3], 3.54%; in assay [4], -0.49%; in [5], 0.55%; in assay [6], 0.35%. In addition, the inhibition in assay [7] is -1.78%; in assay [8], -0.66%; in [9], 4.19%; in assay [10], -2.83%.

By inhibition is commonly meant the change of the read-out against control, counted positive when it falls.
